Source: PubChem BioAssay
Calls of active or inactive are those of the source.

Key:
[1] = small molecules captured by biotinylated probe aFSTL3 – biochemical, small-molecule microarray, fluorescence 635/667, stem cell growth factor project, primary screen (AID 1064); settings: higher = more signal;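 further: measures binding of the biotinylated anti-FSTL3 antibody to printed compounds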
[2] = binders from COS7 lysate, DM2A8 probe, primary screen, torsin A project, cell lysate, small-molecule microarray, fluorescence 635/667 (AID 1065); settings: higher = more signal, COS7 lysate expressing mutant human TOR1A
[3] = small molecules captured by biotinylated probe aFGF2 – biochemical, small-molecule microarray, fluorescence 635/667, stem cell growth factor project, primary screen (AID 1067); settings: higher = more signal;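 further: measures binding of biotinylated aFGF2 protein to printed compounds on slides; z-score merges feature fluorescence and signal-to-noise across triplicate slides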
[4] = small molecules captured by biotinylated probe aFGF10 – biochemical, small-molecule microarray, fluorescence 635/667, stem cell growth factor project, primary screen (AID 1071); settings: higher = more signal;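 further: score merges 667 nm spot intensity and signal to noise from triplicate slides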
[5] = target: Neurogenic locus notch homolog protein 2 (Homo sapiens) (UniProt Q04721); assay: small molecules binding Notch2 protein – biochemical, small-molecule microarray, 635 nm fluorescence, stem cell growth factors, primary screen (AID 1073); settings: higher = more signal
[6] = target: Pro-neuregulin-1, membrane-bound isoform (Homo sapiens) (UniProt Q02297); assay: small molecules binding neuregulin-1 protein – biochemical, small-molecule microarray, fluorescence 635/667, psychiatric disease protein project, primary screen (AID 1075); settings: NRG1 binding, 635 nm fluorescence, higher = more signal;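 further: score combines 667 nm spot fluorescence with signal to noise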
[7] = system: Neuregulin-1 EGF-like domain; assay: small molecules binding NRG1 EGF domain – biochemical, small-molecule microarray, 635 nm fluorescence, primary screen (AID 1081); settings: higher = more signal;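 further: binding of the protein to compounds printed on small-molecule microarray slides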
[8] = FRG1 expression reporter modulators in myotubes – cell-based, C2C12 myotubes, firefly/Renilla luciferase, luminescence, FRG1 inhibition for FSHD, primary screen (AID 1084); settings: FRG1 promoter luciferase, higher = more signal, called active from +8 up or from −8 down
[9] = small molecules captured by biotinylated probe aFST – biochemical, small-molecule microarray, fluorescence 635/667, stem cell growth factor project, primary screen (AID 1086); settings: higher = more signal;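 further: score merges 667 nm fluorescence with signal-to-noise of each printed compound spot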
[10] = binders of probe aHhip on microarray, primary screen, stem cell growth factor project, biochemical, small-molecule microarray, fluorescence 635/667 (AID 1087); settings: higher = more signal;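 further: score merges spot fluorescence at 667nm with spot signal to noise ratio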
[11] = system: PRMT1 (protein arginine N-methyltransferase 1); assay: small molecules binding arginine methyltransferase PRMT1 – biochemical, small-molecule microarray, 635 nm fluorescence, primary screen (AID 1088); settings: higher = more signal;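 further: binding of Prmt1 protein to compounds spotted on small-molecule microarray slides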
[12] = growth effects on S. cerevisiae YJM789 – YJM789 clinical isolate, OD600, 24 h, basal, primary screen (AID 1089); settings: higher = more signal, called active from +8 up or from −8 down;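 further: growth of clinical yeast isolate S. cerevisiae YJM 789 seeded 1000 cells per well; test concentration not given here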
[13] = S. pombe growth modifiers, basal conditions – strain 972, OD600, 24 h, no modulator, primary screen (AID 1090);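 further: basal condition with compound alone and no growth modifier present; test concentration not given here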; settings: S. pombe 972 growth, higher = more signal, called active from +8 up or from −8 down
[14] = budding yeast growth modifiers under rapamycin – strain BY4716, OD600, 96 h, primary screen (AID 1091); further: test concentration not given here; settings: S. cerevisiae BY4716 + rapamycin, higher = more signal, called active from +8 up or from −8 down
[15] = target: Torsin-1A-interacting protein 2 (Homo sapiens) (UniProt Q8NFQ8); assay: small molecules binding lysate-expressed LULL1 – cell lysate, human LULL1 lysate, 635/667 nm fluorescence, primary screen (AID 1092); settings: small-molecule microarray, hLULL1 lysate binding, 635 nm fluorescence; higher = more signal;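 further: probe is lysate of COS7 cells overexpressing human LULL1; score merges per-feature 667 nm fluorescence with signal-to-noise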
[16] = optical density change of DRC41 E. coli – strain DRC41, OD650, 24 h, E. coli filamentation project, primary screen (AID 1093);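 further: MC1000 strain lacking acrAB efflux and sulA so SOS filamentation is blocked; test concentration not given here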; settings: E. coli DRC41 growth, higher = more signal, called active from +8 up or from −8 down
[17] = probe aLefty2 binding to arrayed compounds – biochemical, biotinylated probe, 635/667 nm fluorescence, primary screen (AID 1094); settings: small-molecule microarray, higher = more signal;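 further: score merges spot fluorescence near 667 nm with spot signal-to-noise ratio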
[18] = system: Noggin (protein binding on small-molecule microarray); assay: small molecules binding Noggin protein – biochemical, 635/667 nm fluorescence, primary screen (AID 1095); settings: 635 nm fluorescence, higher = more signal;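 further: score merges 667 nm feature fluorescence with signal to noise over triplicate slides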
[19] = target: Neurogenic locus notch homolog protein 3 (Homo sapiens) (UniProt Q9UM47); assay: small molecules binding NOTCH3 protein – biochemical, 635/667 nm fluorescence, primary screen (AID 1096); settings: small-molecule microarray, 635 nm fluorescence, higher = more signal
[20] = probe aEGFR binding to arrayed compounds – biochemical, biotinylated probe, 635/667 nm fluorescence, primary screen (AID 1097); settings: small-molecule microarray, higher = more signal;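 further: probe is a biotinylated anti-EGFR antibody binding compounds printed on slides; score combines fluorescence near 667 nm and signal to noise of each spot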

Chain of Neurogenic locus notch homolog protein 3 (Homo sapiens) (Q9UM47 whole entry, looked up): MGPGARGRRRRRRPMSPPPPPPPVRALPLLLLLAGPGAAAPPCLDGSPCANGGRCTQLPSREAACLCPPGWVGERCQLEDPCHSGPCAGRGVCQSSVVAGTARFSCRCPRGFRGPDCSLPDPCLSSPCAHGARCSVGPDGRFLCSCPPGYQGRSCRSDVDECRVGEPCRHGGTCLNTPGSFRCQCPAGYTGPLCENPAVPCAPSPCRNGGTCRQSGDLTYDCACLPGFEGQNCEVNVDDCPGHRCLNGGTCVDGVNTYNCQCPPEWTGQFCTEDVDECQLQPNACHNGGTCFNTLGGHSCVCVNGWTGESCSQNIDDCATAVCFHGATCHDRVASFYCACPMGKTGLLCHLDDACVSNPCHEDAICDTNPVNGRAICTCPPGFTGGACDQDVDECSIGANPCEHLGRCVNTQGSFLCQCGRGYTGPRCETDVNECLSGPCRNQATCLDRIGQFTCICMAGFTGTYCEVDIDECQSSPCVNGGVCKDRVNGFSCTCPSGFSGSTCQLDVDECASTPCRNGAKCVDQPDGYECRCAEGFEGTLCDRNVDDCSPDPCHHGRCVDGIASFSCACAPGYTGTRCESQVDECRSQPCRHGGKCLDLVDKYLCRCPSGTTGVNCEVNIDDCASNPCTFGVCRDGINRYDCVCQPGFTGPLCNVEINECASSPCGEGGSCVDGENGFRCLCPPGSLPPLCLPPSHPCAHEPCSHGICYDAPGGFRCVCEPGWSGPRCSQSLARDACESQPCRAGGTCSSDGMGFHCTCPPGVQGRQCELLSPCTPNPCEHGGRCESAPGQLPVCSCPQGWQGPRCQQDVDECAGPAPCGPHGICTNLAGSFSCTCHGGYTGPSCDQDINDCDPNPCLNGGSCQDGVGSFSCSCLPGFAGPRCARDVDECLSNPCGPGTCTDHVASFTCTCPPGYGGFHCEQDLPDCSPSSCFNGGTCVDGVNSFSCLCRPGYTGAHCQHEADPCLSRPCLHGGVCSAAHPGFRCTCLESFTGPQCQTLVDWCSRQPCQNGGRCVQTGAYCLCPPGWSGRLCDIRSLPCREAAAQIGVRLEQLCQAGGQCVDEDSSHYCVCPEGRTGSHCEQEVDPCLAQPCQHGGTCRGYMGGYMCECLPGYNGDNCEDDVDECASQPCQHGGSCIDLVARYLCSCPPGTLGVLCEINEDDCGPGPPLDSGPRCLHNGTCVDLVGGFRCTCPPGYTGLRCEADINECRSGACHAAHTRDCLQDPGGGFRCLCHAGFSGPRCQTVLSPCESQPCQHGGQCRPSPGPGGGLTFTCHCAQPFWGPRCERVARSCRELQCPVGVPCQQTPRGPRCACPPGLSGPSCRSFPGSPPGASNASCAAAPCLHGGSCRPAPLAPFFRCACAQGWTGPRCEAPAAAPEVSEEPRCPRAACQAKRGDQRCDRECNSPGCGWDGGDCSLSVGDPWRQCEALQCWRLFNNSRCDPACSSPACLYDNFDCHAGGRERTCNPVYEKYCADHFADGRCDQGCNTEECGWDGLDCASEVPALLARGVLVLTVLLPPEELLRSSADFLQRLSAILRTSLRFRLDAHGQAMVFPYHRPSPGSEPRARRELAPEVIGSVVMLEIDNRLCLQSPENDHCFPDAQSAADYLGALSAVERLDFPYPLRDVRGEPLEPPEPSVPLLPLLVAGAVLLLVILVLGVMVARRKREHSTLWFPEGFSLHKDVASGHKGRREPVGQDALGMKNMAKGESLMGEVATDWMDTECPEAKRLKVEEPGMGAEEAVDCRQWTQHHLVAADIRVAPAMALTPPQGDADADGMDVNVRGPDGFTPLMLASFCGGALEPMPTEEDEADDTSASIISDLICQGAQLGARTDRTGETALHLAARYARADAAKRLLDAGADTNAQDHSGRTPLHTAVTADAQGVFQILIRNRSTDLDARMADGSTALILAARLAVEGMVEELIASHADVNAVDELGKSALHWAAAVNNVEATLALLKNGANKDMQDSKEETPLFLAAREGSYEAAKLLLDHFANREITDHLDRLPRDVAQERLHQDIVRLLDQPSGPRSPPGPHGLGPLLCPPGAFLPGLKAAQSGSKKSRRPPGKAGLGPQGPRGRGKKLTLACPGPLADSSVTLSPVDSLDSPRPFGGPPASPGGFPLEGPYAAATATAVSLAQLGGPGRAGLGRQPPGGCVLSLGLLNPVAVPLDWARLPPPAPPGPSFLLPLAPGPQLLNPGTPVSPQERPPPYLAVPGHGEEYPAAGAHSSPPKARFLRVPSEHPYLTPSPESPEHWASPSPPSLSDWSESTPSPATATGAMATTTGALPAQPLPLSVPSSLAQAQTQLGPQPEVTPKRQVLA
Chain of Pro-neuregulin-1, membrane-bound isoform (Homo sapiens) (Q02297 whole entry, looked up, the tested form may be a part, canonical isoform): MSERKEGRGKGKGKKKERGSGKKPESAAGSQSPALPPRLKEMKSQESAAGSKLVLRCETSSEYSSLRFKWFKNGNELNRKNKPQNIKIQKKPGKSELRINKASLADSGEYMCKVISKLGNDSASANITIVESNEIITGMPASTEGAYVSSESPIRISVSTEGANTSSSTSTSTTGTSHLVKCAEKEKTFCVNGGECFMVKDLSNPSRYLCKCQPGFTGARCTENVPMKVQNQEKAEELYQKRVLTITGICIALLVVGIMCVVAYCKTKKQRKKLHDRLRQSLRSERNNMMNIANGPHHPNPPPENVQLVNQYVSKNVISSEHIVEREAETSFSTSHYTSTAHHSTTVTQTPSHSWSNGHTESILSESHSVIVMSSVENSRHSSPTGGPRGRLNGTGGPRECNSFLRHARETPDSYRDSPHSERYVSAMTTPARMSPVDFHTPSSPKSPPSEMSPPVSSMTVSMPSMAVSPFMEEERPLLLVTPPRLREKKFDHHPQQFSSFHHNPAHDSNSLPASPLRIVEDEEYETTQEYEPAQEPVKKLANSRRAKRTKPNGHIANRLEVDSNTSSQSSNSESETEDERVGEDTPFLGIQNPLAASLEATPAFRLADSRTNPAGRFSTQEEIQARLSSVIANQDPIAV
Chain of Torsin-1A-interacting protein 2 (Homo sapiens) (Q8NFQ8 whole entry, looked up): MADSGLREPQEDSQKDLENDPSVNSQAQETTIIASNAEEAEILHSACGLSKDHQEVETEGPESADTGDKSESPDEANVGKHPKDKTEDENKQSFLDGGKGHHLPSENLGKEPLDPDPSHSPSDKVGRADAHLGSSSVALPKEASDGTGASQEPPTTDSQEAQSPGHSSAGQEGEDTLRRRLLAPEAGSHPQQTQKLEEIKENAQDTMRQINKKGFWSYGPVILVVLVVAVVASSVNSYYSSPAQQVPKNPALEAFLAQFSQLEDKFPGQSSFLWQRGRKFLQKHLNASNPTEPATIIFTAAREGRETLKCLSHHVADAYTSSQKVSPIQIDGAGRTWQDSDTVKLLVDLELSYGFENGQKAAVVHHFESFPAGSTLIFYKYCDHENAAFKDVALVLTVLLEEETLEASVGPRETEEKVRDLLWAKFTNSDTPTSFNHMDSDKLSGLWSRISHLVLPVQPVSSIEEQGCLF

C=C(C(=O)CC[C@@H](OC(=O)c1ccccc1-c1ccccc1C(=O)O)c1cccc(OCCO)c1)C(C)C
composite z-score [1]: -0.308
composite z-score [2]: 2.23
composite z-score [3]: -0.0577
composite z-score [4]: 1.22
composite z-score [5]: 0.234
composite z-score [6]: 0.535
composite z-score [7]: -0.141
z-score [8]: 0.345 (inactive)
composite z-score [9]: -0.156
composite z-score [10]: 0.154
composite z-score [11]: 1.46
z-score [12]: 0.433 (inactive)
z-score [13]: -0.0072 (inactive)
z-score [14]: -0.641 (inactive)
composite z-score [15]: -0.104
z-score [16]: 0.355 (inactive)
composite z-score [17]: -0.118
composite z-score [18]: 0.782
composite z-score [19]: 0.164
composite z-score [20]: -0.182

C=CC[C@]1(C(=O)NCCN2CCOCC2)N=C(c2ccc(OCCCO)cc2)O[C@H]1c1ccccc1
composite z-score [1]: -0.038
composite z-score [2]: 0.422
composite z-score [3]: -0.0691
composite z-score [4]: 0.571
composite z-score [5]: 0.862
composite z-score [6]: 0.0304
composite z-score [7]: 1.25
z-score [8]: 1.37 (inactive)
composite z-score [9]: 1.18
composite z-score [10]: -0.479
composite z-score [11]: 1.17
z-score [12]: -1.24 (inactive)
z-score [13]: -0.577 (inactive)
z-score [14]: -1.15 (inactive)
composite z-score [15]: 2.65
z-score [16]: 0.0059 (inactive)
composite z-score [17]: 0.0365
composite z-score [18]: 0.816
composite z-score [19]: -0.398
composite z-score [20]: 0.174

C=CCOC(=O)[C@@H]1[C@H]2C(=O)O[C@H](c3ccccc3)[C@H](c3ccccc3)N2[C@H](c2ccc(OCCOC(=O)[C@H]3C[C@H]4C(=O)N[C@@H](CCCCN(C)C)C(=O)N4[C@H]3c3cccc(OCCO)c3)cc2)[C@@]12C(=O)Nc1ccccc12
composite z-score [1]: 1.24
composite z-score [2]: 0.596
composite z-score [3]: 0.031
composite z-score [4]: -0.629
composite z-score [5]: -1.13
composite z-score [6]: 1.96
composite z-score [7]: 0.815
z-score [8]: 1.02 (inactive)
composite z-score [9]: -0.651
composite z-score [10]: -0.166
composite z-score [11]: 0.831
z-score [12]: -0.292 (inactive)
z-score [13]: 1.12 (inactive)
z-score [14]: 0.171 (inactive)
composite z-score [15]: 0.729
z-score [16]: -0.0426 (inactive)
composite z-score [17]: 0.0897
composite z-score [18]: 0.221
composite z-score [19]: -0.414
composite z-score [20]: -0.0039

COc1ccc([Si](C)(C)[C@H]2[C@H](CC(=O)N(CCO)Cc3ccccc3)O[C@@]3(C(=O)N(c4ccccc4)c4ccccc43)[C@@H]2C)cc1
composite z-score [1]: -0.249
composite z-score [2]: -0.182
composite z-score [3]: -0.0261
composite z-score [4]: 0.638
composite z-score [5]: 0.199
composite z-score [6]: 0.951
composite z-score [7]: 0.46
z-score [8]: -1.91 (inactive)
composite z-score [9]: 0.294
composite z-score [10]: -0.0581
composite z-score [11]: 1.51
z-score [12]: 1.48 (inactive)
z-score [13]: 0.656 (inactive)
z-score [14]: 3.73 (inactive)
composite z-score [15]: 1.79
z-score [16]: -0.366 (inactive)
composite z-score [17]: -0.11
composite z-score [18]: 1.3
composite z-score [19]: 1.11
composite z-score [20]: -0.13

COc1ccc(-c2cc3c(c(CCc4ccccc4)n2)[Si](C(C)C)(C(C)C)O[C@H]3c2ccccc2)cn1
composite z-score [1]: -0.605
composite z-score [2]: -0.678
composite z-score [3]: -0.0754
composite z-score [4]: 0.0306
composite z-score [5]: 0.135
composite z-score [6]: 0.371
composite z-score [7]: -0.598
z-score [8]: 0.0071 (inactive)
composite z-score [9]: 0.16
composite z-score [10]: -0.164
composite z-score [11]: 0.469
z-score [12]: 0.646 (inactive)
z-score [13]: -0.0525 (inactive)
z-score [14]: 1.23 (inactive)
composite z-score [15]: -0.0354
z-score [16]: -1.12 (inactive)
composite z-score [17]: -0.213
composite z-score [18]: 0.75
composite z-score [19]: 0.439
composite z-score [20]: -0.0749

CC1C2C(CCCO)=CC(C3C(=O)N(C)C(=O)C23)N1Cc1cccc(OC(F)(F)F)c1 (stereo not given)
composite z-score [1]: -0.0014
composite z-score [2]: 0.289
composite z-score [3]: 0.0653
composite z-score [4]: 0.647
composite z-score [5]: 0.929
composite z-score [6]: 2.04
composite z-score [7]: 1.37
z-score [8]: 0.0511 (inactive)
composite z-score [9]: 0.155
composite z-score [10]: 0.289
composite z-score [11]: 1.53
z-score [12]: 0.573 (inactive)
z-score [13]: -0.951 (inactive)
z-score [14]: 1.61 (inactive)
composite z-score [15]: 3.13
z-score [16]: 0.964 (inactive)
composite z-score [17]: 0.156
composite z-score [18]: 0.148
composite z-score [19]: 0.769
composite z-score [20]: 0.1

COC(=O)C(CC#Cc1ccc2c(c1)[C@]1(C(=O)N2)[C@H](c2ccccc2OCCO)N2[C@H](c3ccccc3)[C@H](c3ccccc3)OC(=O)[C@H]2[C@@H]1C(=O)N1CCN(c2ncccn2)CC1)C(=O)OC
composite z-score [1]: -0.35
composite z-score [2]: 0.474
composite z-score [3]: -0.0937
composite z-score [4]: 0.431
composite z-score [5]: 0.852
composite z-score [6]: 1.31
composite z-score [7]: 1.13
z-score [8]: -1.46 (inactive)
composite z-score [9]: 0.255
composite z-score [10]: -0.11
composite z-score [11]: 1.51
z-score [12]: 2.61 (inactive)
z-score [13]: 1.28 (inactive)
z-score [14]: 6.83 (inactive)
composite z-score [15]: 2.15
z-score [16]: 0.173 (inactive)
composite z-score [17]: -0.107
composite z-score [18]: 1.71
composite z-score [19]: 1.09
composite z-score [20]: -0.0982

CC1C2C(CCCO)=CC(C3C(=O)N(C(N)=O)C(=O)C23)N1Cc1cccc(OC(F)(F)F)c1 (stereo not given)
composite z-score [1]: -0.261
composite z-score [2]: 0.913
composite z-score [3]: -0.0558
composite z-score [4]: 0.767
composite z-score [5]: 0.53
composite z-score [6]: 1.18
composite z-score [7]: 1.28
z-score [8]: 1.88 (inactive)
composite z-score [9]: 0.269
composite z-score [10]: 0.0659
composite z-score [11]: 1.31
z-score [12]: -3.02 (inactive)
z-score [13]: -0.198 (inactive)
z-score [14]: 0.58 (inactive)
composite z-score [15]: 2.79
z-score [16]: 0.262 (inactive)
composite z-score [17]: -0.139
composite z-score [18]: 0.487
composite z-score [19]: 0.628
composite z-score [20]: -0.0828

COc1ccc([Si](C)(C)[C@H]2[C@H](CC(=O)N3CCC[C@H]3CO)O[C@@]3(C(=O)N(C)c4c(Br)cc(C)cc43)[C@@H]2C)cc1
composite z-score [1]: 0.536
composite z-score [2]: 1.88
composite z-score [3]: 0.336
composite z-score [4]: 1.04
composite z-score [5]: 0.284
composite z-score [6]: 2.51
composite z-score [7]: 1.41
z-score [8]: -1.39 (inactive)
composite z-score [9]: 1.12
composite z-score [10]: 0.104
composite z-score [11]: 1.54
z-score [12]: -0.749 (inactive)
z-score [13]: -0.108 (inactive)
z-score [14]: -0.385 (inactive)
composite z-score [15]: 3.42
z-score [16]: -0.2 (inactive)
composite z-score [17]: 0.412
composite z-score [18]: 2.05
composite z-score [19]: 0.498
composite z-score [20]: 0.459

O=C1OCC=C[C@H]2OC34C=CCN(Cn5nnc6ccccc65)C(=O)[C@H]3N(CCO)C(=O)[C@@H]4[C@@H]12 (stereo not given in full)
composite z-score [1]: 0.645
composite z-score [2]: 1.9
composite z-score [3]: -0.129
composite z-score [4]: -0.749
composite z-score [5]: -1.45
composite z-score [6]: 0.864
composite z-score [7]: 0.579
z-score [8]: 0.13 (inactive)
composite z-score [9]: -0.406
composite z-score [10]: -0.139
composite z-score [11]: 0.551
z-score [12]: 0.936 (inactive)
z-score [13]: 0.159 (inactive)
z-score [14]: 0.294 (inactive)
composite z-score [15]: 2.55
z-score [16]: -0.55 (inactive)
composite z-score [17]: -0.0368
composite z-score [18]: -1.88
composite z-score [19]: -0.481
composite z-score [20]: -0.171
